From PubChem BioAssay (NCATS)
Inconclusive results are not listed. A call without a number means that no potency is given here. Active and inactive are the calls of the source. Calls follow the shape of the dose curve; as a rule, active = well fitted activation curve with a large enough effect; inconclusive = small, poorly fitted or top-dose-only effect; inactive = no such curve, though single readings can be large or run the other way.

Assay: Validation screen for small molecules that induce genotoxicity in human embryonic kidney (HEK293T) cells expressing luciferase-tagged ELG1 (AID 493106)
Conditions: luminescence; series mostly up to 46.1 µM
Text: NIH Molecular Libraries Probe Production Network [MLPCN]
NIH Chemical Genomics Center [NCGC]
Assay Provider: Kyungjae Myung, NHGRI, NIH
Keywords: MLPCN, qHTS, NCGC, genotoxicity, cancer
Cancer cells divide rapidly compared to normal cells in the body. During cell division, cancer cells need to duplicate their genome by DNA replication. The failure of genome duplication leads to cancer cells' death. Therefore, inhibitors of DNA replication could specifically kill cancer cells. Based on this concept, many chemotherapeutic agents were developed and have been used to treat cancer patients. However, there are a limited number of agents available in the clinical setting, and some of those that do exist have low efficacy and severe side effects. Therefore, if we can find the compounds that effectively block DNA replication either by directly damaging DNA or by inhibiting other cellular mechanisms, the options for cancer treatment will be broadened. With this in mind, we developed a quantitative high-throughput ELG1-luciferase reporter gene assay. Since the level of human ELG1 protein is enhanced in response to genetic stresses, increases in luciferase activity can be used to identify compounds that cause genetic stress.
For genotoxicity screening, 2,000 cells in 5 uL/well were dispensed into white, solid-bottom 1536-well plates using a solenoid-based dispenser. Following transfer of 23 nL compound or DMSO vehicle by a pin tool, the plates were incubated 16 hr at 37 °C and 5% CO2. 5 ul ONE-Glo (Promega) was then added to each plate and following a 30 min incubation at room temperature, luciferase activity was quantified on a ViewLux CCD-based plate reader.
For `CN(C)C(=O)Oc1cccc([N+](C)(C)C)c1`, the Potency was “inactive”.
With `CCNC(=O)N1CCN(CCCC(c2ccc(F)cc2)c2ccc(F)cc2)CC1` the Potency was “inactive”.
In the case of `CSc1ccc(C(=O)c2[nH]c(=O)[nH]c2C)cc1`, the Potency was “inactive”.
For `CC(=O)OCC1=C(C(=O)O)N2C(=O)[C@@H](NC(=O)Cc3cccs3)[C@H]2SC1`, the Potency was “inactive”.
In the case of `CCCOc1ccccc1-c1nc2n[nH]nc2c(=O)[nH]1`, the Potency was “inactive”.
For `CC(=O)Oc1cc(C(C)C)c(OCCN(C)C)cc1C`, the Potency was “inactive”.
In the case of `COCCOC(=O)C1=C(C)NC(C)=C(C(=O)OC(C)C)C1c1cccc([N+](=O)[O-])c1` (stereo not given), the Potency was “inactive”.
In the case of `Fc1ccc(C(c2ccc(F)cc2)N2CCN(C/C=C/c3ccccc3)CC2)cc1`, the Potency was “inactive”.
With `CN(C)CCN(Cc1cccs1)c1ccccn1` the Potency was “inactive”.
In the case of `CC(C)[N+](C)(CCOC(=O)C1c2ccccc2Oc2ccccc21)C(C)C`, the Potency was “inactive”.
In the case of `CN(C)CCCN1c2ccccc2Sc2ccccc21`, the Potency was “inactive”.
For `CC(C)NNC(=O)c1ccncc1`, the Potency was “inactive”.
For `FC(F)(F)c1ccccc1-n1ccnc1`, the Potency was “inactive”.
In the case of `C[C@]12CC[C@@H]3c4ccc(O)cc4C[C@@H](CCCCCCCCCS(=O)CCCC(F)(F)C(F)(F)F)[C@H]3[C@@H]1CC[C@@H]2O` (stereo not given in full), the Potency was “inactive”.
For `CN1C(=O)CC[C@H]1c1cccnc1`, the Potency was “inactive”.
For `NC1=NCC2c3ccccc3Cc3ccccc3N12` (stereo not given), the Potency was “inactive”.
For `CN(C)CC[C@@H](c1ccc(Br)cc1)c1ccccn1`, the Potency was “inactive”.
With `COc1ccc2c(c1OC)C(=O)O[C@@H]2[C@H]1c2c(cc3c(c2OC)OCO3)CCN1C` the Potency was “inactive”.
For `CCn1nc(C(=O)O)c(=O)c2cc3c(cc21)OCO3`, the Potency was “inactive”.
In the case of `CC[N+](C)(C)c1cccc(O)c1`, the Potency was “inactive”.
In the case of `CC(C)NCC(O)c1cc(O)cc(O)c1` (stereo not given), the Potency was “inactive”.
In the case of `CCCCCCCC/C=C\CCCCCCCC(=O)NCc1ccc(O)c(OC)c1`, the Potency was “inactive”.
For `CC(=O)[C@@]1(O)CC[C@H]2[C@@H]3CCC4=CC(=O)CC[C@]4(C)[C@H]3CC[C@@]21C`, the Potency was “inactive”.
For `CCN1CCc2nc(N)oc2CC1`, the Potency was “inactive”.
For `CN(C)[C@@H]1C(=O)C(C(N)=O)=C(O)[C@@]2(O)C(=O)C3=C(O)c4c(O)ccc(Cl)c4[C@@H](O)[C@H]3C[C@@H]12`, the Potency was “inactive”.
With `NC(N)=N/N=C/c1c(Cl)cccc1Cl` the Potency was “inactive”.
With `CCOC(=O)C1=C(C)NC(C)=C(C(=O)OC)C1c1cccc(Cl)c1Cl` (stereo not given) the Potency was “inactive”.
With `CCc1cccc(N(C)C(N)=Nc2cccc3ccccc23)c1` the Potency was “inactive”.
With `CN1CCN(C2=Nc3ccccc3Oc3ccc(Cl)cc32)CC1` the Potency was “inactive”.
For `CC1=NS(=O)(=O)c2cc(Cl)ccc2N1`, the Potency was “inactive”.
In the case of `C#CCN(C)CCCOc1ccc(Cl)cc1Cl`, the Potency was “inactive”.
In the case of `Cc1ccc(=O)n(-c2ccccc2)c1`, the Potency was “inactive”.
In the case of `O=C(CCCN1CCC(O)(c2cccc(C(F)(F)F)c2)CC1)c1ccc(F)cc1`, the Potency was “inactive”.
With `C[C@]12CCC(=O)C=C1CC[C@@H]1[C@@H]2C(=O)C[C@@]2(C)[C@H]1CC[C@]2(O)C(=O)CO` the Potency was “inactive”.
With `CCO/C([O-])=N/c1c[n+](N2CCOCC2)no1` the Potency was “inactive”.
With `CCN(CC)CC(=O)Nc1c(C)cccc1C` the Potency was “inactive”.
For `C(=C\c1ccccc1)/CN1CCN(C(c2ccccc2)c2ccccc2)CC1`, the Potency was “inactive”.
In the case of `CCCC(C(=O)OCCN(CC)CC)(c1ccccc1)c1ccccc1`, the Potency was “inactive”.
With `NS(=O)(=O)c1cc2c(cc1Cl)NC(C1CC3C=CC1C3)NS2(=O)=O` (stereo not given) the Potency was “inactive”.
With `Cc1nnc(SCC2=C(C(=O)O)N3C(=O)[C@@H](NC(=O)Cn4cnnn4)[C@H]3SC2)s1` the Potency was “inactive”.
